Data reported in PubChem BioAssay AID753 (Emory University Molecular Libraries Screening Center, 2007).
This is one part of the list. Results filed as inconclusive are left out. Values without a mark were called inactive.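 How the source made its calls: active means percent of control activity at or below 60%; inconclusive means HPLC trace unusable from injection failure or solvent front hiding peaks; inactive means the rest, plus ubiquitin peak ratio over a set limit.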

Target: Ubiquitin carboxyl-terminal hydrolase BAP1 (Homo sapiens) (UniProt Q92560)
Sequence (Q92560 whole entry, looked up): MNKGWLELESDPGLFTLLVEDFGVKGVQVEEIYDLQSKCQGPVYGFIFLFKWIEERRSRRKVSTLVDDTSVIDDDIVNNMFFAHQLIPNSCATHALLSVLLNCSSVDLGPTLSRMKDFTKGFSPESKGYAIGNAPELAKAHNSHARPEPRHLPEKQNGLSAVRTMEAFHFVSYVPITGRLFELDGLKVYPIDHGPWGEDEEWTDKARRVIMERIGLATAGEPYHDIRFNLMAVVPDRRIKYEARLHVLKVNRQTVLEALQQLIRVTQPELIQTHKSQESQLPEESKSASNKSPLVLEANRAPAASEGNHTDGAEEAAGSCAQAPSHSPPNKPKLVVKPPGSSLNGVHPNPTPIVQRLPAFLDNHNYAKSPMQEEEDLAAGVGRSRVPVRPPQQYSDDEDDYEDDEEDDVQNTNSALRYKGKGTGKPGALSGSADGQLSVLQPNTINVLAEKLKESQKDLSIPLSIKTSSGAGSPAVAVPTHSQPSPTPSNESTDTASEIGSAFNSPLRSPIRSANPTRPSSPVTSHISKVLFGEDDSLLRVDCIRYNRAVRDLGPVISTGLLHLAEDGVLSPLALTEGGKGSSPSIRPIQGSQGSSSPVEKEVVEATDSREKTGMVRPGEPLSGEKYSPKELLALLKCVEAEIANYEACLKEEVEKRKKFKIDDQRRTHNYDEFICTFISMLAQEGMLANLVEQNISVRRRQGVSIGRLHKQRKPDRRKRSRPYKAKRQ
Assay: BAP1 ubiquitin ester hydrolysis inhibition – biochemical, Ub-ethyl ester substrate, HPLC readout, orthogonal assay, confirmation (AID 753)
Conditions: purified BAP1, Ub-ethyl ester hydrolysis, at 20 µM, hits give low values

CCCCCn1c(=O)c(C(=O)NCc2ccccn2)c(O)c2ccccc21 gave a % of control activity of 112%.
